Test results from the supplement of paper PMC11732987, “Enantioselective OTUD7B fragment discovery through chemoproteomics screening and high-throughput optimisation” (Communications Chemistry, 2025).

Legend:
Assay in all cases: log2 ratio of Biotin-Ahx-Ub-VS probe labelling (fragment/DMSO); higher = less target engagement (more negative = stronger competition), active = hit call of the paper (q ≤ 0.05, log2 ratio ≤ -1)
Details in all cases: compound concentration: 200 uM; treatment time: 3 h
[1] = molecular target: T1, ALG13 (UniProt Q9NP73)
T1 sequence (whole entry): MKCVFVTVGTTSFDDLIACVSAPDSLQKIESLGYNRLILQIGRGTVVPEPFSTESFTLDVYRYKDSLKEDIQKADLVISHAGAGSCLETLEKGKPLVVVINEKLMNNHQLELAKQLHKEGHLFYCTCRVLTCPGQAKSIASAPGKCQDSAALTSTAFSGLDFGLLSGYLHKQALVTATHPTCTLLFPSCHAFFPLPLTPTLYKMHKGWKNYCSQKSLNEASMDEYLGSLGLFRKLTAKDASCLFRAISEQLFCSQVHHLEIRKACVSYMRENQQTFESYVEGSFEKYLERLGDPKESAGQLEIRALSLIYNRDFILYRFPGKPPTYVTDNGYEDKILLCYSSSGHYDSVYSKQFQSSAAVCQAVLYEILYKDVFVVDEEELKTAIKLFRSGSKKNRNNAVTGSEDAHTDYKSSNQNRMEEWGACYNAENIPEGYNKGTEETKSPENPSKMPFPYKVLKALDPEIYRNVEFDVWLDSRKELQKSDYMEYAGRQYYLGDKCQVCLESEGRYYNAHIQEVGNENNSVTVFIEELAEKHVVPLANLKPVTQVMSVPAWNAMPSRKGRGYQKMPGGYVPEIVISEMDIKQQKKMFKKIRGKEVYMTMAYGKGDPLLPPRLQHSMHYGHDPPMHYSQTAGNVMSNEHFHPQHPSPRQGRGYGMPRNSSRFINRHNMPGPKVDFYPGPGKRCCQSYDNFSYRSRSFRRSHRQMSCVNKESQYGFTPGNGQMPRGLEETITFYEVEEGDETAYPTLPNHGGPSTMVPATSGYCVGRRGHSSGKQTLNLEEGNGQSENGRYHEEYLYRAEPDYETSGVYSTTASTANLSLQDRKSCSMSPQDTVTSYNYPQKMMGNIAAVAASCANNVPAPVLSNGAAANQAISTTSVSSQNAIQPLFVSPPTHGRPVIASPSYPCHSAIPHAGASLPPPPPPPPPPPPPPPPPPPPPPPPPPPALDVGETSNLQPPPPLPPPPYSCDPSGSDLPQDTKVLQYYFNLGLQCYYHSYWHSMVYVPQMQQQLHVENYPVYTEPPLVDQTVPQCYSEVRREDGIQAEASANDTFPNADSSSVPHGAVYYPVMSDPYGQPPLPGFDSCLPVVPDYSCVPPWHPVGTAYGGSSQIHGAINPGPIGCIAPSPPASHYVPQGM
In short: (§1)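 Fragment (200 µM) or vehicle was incubated for 3 h with triplicate HEK293T lysate samples of 495 µg, which were then treated with Biotin-Ahx-Ub-VS at 0.5 µM final for 1 h. Labelled DUBs were enriched on NeutrAvidin, digested with LysC and trypsin, and analysed by diaPASEF LC-MS/MS. Values are average log2 fragment/vehicle ratios from an unpaired t-test on global-median-normalised Spectronaut label-free quantities, using proteins with ≥2 unique peptides.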

[2] = molecular target: ATXN3 (UniProt P54252)
In short: as §1

[3] = molecular target: T2, BAP1 (UniProt Q92560)
T2 sequence (whole entry): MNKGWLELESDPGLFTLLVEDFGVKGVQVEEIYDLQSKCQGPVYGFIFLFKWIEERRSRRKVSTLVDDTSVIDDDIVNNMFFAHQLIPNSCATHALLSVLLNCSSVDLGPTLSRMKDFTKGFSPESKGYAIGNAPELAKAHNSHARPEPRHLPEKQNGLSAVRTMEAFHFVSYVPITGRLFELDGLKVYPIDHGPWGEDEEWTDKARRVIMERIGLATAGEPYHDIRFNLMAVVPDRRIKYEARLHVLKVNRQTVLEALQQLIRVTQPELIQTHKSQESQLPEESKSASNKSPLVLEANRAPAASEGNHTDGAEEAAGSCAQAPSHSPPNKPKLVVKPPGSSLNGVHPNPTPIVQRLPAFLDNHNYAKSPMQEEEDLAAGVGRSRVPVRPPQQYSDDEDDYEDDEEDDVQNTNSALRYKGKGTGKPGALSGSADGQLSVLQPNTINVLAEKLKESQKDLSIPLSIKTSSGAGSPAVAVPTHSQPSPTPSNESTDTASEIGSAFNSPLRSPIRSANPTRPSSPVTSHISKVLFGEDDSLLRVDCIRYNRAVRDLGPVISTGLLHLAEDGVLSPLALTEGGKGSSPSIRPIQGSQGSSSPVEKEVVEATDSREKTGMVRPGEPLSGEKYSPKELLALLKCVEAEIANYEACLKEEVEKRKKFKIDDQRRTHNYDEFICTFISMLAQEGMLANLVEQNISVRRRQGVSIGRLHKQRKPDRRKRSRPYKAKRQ
In short: as §1

[4] = molecular target: EIF3F (UniProt O00303)
In short: as §1

[5] = molecular target: EIF3H (UniProt O15372)
In short: as §1

[6] = molecular target: T3, FAM105A (UniProt Q9NUU6)
T3 sequence (whole entry): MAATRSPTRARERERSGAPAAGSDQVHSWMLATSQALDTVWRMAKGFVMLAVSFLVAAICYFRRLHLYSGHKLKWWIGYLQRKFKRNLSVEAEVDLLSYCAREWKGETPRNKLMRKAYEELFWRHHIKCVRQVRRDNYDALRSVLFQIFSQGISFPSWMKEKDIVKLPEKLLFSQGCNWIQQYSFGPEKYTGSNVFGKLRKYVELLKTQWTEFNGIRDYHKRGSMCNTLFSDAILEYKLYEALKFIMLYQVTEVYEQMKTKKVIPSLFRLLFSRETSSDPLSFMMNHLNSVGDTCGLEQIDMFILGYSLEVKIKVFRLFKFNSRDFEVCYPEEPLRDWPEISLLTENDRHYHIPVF
In short: as §1

[7] = molecular target: OTUB1 (UniProt Q96FW1)
In short: as §1

[8] = molecular target: T4, OTUD4 (UniProt Q01804)
T4 sequence (whole entry): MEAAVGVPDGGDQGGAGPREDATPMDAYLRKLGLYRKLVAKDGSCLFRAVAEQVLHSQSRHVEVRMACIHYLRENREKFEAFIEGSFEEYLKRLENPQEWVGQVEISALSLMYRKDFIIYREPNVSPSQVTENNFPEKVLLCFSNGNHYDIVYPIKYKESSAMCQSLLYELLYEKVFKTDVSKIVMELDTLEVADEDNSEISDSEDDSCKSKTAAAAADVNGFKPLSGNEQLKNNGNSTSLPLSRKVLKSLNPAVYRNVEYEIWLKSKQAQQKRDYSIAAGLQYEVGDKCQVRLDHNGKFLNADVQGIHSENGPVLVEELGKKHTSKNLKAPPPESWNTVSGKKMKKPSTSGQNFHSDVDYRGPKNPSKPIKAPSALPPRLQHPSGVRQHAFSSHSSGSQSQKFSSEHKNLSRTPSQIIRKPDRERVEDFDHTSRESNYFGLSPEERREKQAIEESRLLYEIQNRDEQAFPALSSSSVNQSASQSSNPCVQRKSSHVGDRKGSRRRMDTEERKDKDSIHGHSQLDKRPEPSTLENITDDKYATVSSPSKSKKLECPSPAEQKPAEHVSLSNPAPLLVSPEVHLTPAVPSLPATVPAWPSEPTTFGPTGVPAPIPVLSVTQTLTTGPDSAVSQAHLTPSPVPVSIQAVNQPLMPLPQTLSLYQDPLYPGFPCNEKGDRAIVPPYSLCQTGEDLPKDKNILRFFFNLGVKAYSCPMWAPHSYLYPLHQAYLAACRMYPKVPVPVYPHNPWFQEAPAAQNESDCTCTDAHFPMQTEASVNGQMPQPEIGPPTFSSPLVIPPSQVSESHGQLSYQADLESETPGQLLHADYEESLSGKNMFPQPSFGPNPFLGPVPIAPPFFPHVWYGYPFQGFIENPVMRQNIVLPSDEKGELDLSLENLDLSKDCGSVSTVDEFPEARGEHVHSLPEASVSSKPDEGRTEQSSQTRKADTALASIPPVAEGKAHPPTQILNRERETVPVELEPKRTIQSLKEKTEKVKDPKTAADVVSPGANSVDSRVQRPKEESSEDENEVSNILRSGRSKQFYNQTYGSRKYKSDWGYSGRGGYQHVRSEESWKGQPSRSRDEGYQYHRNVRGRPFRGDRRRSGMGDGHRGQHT
In short: as §1

[9] = molecular target: T5, OTUD5 (UniProt Q96G74)
T5 sequence (whole entry): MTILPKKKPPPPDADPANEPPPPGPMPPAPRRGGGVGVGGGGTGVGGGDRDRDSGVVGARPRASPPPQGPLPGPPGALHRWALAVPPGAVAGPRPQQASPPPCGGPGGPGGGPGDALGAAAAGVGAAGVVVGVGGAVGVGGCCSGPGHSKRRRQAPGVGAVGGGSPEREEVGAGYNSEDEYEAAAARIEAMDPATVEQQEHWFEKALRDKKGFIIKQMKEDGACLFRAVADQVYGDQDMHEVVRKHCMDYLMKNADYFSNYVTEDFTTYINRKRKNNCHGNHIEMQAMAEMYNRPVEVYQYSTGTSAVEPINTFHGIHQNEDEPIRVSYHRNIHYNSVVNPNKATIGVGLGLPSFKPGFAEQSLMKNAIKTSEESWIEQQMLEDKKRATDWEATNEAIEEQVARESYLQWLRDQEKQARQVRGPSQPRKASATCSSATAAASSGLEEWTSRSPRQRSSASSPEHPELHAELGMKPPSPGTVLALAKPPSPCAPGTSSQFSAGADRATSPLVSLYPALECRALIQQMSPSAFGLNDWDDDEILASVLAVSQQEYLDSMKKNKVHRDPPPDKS
In short: as §1

Measured: log2 ratio of Biotin-Ahx-Ub-VS probe labelling

OTUB1, sequence (Q96FW1 whole entry): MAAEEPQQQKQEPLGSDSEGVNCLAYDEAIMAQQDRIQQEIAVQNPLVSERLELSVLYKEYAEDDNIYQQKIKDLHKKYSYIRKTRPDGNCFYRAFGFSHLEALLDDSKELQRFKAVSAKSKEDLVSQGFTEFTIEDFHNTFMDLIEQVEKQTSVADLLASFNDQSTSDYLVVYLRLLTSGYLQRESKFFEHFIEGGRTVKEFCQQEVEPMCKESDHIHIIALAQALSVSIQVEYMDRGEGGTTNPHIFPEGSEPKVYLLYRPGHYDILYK
EIF3H, sequence (O15372 whole entry): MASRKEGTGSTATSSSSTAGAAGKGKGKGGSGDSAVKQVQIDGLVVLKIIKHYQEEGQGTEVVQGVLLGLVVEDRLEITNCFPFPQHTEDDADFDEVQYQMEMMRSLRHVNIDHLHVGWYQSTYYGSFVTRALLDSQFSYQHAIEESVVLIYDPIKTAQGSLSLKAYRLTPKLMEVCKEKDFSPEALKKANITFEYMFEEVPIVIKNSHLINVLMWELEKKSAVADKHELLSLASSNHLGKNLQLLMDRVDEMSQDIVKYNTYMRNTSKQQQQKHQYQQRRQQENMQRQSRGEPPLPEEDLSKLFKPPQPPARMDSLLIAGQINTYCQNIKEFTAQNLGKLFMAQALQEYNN
EIF3F, sequence (O00303 whole entry): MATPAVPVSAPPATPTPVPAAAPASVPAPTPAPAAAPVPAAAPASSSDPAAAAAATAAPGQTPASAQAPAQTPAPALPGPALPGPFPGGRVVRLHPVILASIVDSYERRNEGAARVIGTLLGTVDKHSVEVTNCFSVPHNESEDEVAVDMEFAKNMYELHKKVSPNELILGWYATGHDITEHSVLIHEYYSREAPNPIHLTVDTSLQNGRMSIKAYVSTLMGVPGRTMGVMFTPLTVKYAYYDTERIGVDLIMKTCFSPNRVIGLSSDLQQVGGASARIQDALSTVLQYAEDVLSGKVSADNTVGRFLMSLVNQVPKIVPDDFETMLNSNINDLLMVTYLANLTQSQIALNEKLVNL
ATXN3, sequence (P54252 whole entry): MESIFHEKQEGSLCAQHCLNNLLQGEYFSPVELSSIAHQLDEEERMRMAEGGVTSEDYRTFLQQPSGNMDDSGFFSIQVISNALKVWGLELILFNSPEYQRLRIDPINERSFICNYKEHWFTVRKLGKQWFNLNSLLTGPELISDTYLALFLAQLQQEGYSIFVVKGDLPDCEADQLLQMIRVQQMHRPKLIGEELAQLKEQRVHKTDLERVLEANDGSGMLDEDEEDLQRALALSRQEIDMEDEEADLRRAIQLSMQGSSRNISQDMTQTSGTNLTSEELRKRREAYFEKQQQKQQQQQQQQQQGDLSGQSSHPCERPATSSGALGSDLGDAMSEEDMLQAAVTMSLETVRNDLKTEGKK

N#Cc1ccc(CNC(=O)CCl)cc1
inactive: [1] -0.583 | [2] -0.171 | [4] -0.0324 | [5] 0.142 | [6] -0.00692 | [7] -0.0861 | [8] -0.138 | [9] -0.348
active: [3] -3.38
